Experimental data as given in PubChem BioAssay.
Activity calls are given as the source filed them.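 The calls were made as follows, unless noted: active = inhibition of the reporter signal at or above 50%; inactive = inhibition below 50%.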

Columns and labels:
[1] = inhibitors of TNFa-induced NFkB p65 translocation, primary screen, imaging, HUVEC, MLSMR starter and 10KST1 sets (AID 438;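 active = inhibition above 20% together with a positive visual image hit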;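 also: compound added about 3h40 before a 20 min TNFalpha stimulation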;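 as to inhibition: signal is the nuclear over cytoplasmic p65 intensity ratio per well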); conditions: HUVEC TNFa-induced p65 nuclear translocation; cell count: measured here: nuclei count (cytotoxicity indicator), at 2.08 µM unless noted; inhibition: at 2 µM, stronger effect = higher value unless noted
[2] = reduction of polyQ htt aggregates in cells – imaging, exon1htt(103Q)mCFP cells, high-content imaging, primary screen (AID 483;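 active = visual image review flags a hit and inhibition of aggregation exceeds 20%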;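 also: compound exposure lasted 3 days before fixation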;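 as to nuclei count: percent of the per-plate median nuclei count of sample wells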); conditions: exon1htt(103Q)mCFP cell line, aggregate imaging, at 2 µM; inhibition of aggregation: stronger effect = higher value; nuclei count: measured here: cell count, toxicity
[3] = endothelial E-selectin expression blockers – imaging, HUVEC, immunofluorescence, MLSMR starter and 10KST1 sets, primary screen (AID 487;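 active = visually confirmed hit in the image check and inhibition above 20%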;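 as to inhibition: signal is fraction of cell area covered by stained E-selectin grains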;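 as to nuclei count: 100% = median nuclei count of all wells on the same plate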); conditions: HUVEC TNFalpha-induced E-selectin immunofluorescence imaging, at 2 µM; inhibition: stronger effect = higher value; nuclei count: measured here: cell number, toxicity
[4] = target: Voltage-gated potassium channel subunit beta-2 (Rattus norvegicus) (UniProt P62483); assay: inhibitors of rat Kvbeta2 reductase activity – biochemical, NADPH fluorescence, primary screen (AID 622;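 active = fluorescence slope higher than the sample average by over 3 SD, cut at about -0.22 in these data, passing the limit was not always enough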;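 also: slope of raw intensity against log time taken from 70 to 1610 s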); conditions: recombinant KvBeta, 4-cyanobenzaldehyde reduction, at 10 µM, stronger effect = higher value
[5] = target: Voltage-gated potassium channel subunit beta-2 (Rattus norvegicus) (UniProt P62483); assay: enhancers of rat Kvbeta2 NADPH turnover – biochemical, NADPH fluorescence, primary screen (AID 623;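 active = NADPH fluorescence slope more negative than the mean of all samples by about 3 SD, 99.7% confidence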;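 also: fluorescence intensity change per second fitted from 20 to 320 s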); conditions: Recombinant KvBeta, NADPH fluorescence decrease slope, 10 min; at 10 µM; stronger effect = lower value
[6] = target: Alpha-2C adrenergic receptor (Homo sapiens) (UniProt P18825); assay: compounds altering alpha2C-coupled GIRK flux – cell-based, HEK293 alpha2C/GIRK1/2, thallium flux, primary screen (AID 624;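 active = fluorescence slope after compound addition differing from the mean of all screened samples at 99.7% confidence, in either direction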;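 also: slope of fluorescence ratio to pre-addition baseline per second over 15 to 24 s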); conditions: thallium flux BTC fluorescence, at 10 µM, actives lie on both sides
[7] = blockers of RIG-like receptor reporter activation – cell-based, Sendai virus stimulus, luciferase, 10K MLSCN set, TLR/RLR signaling modifier project, primary screen (AID 602276;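 active = inhibition at or above 50% at 10 µM; inactive = inhibition below 50%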;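 also: firefly luciferase from ISG56 promoter only with Renilla not read in this screen; 0% = Sendai virus plus DMSO and 100% = medium plus DMSO without virus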); conditions: HEK293 RL24 IRF3 luciferase reporter, at 10 µM, stronger effect = higher value
[8] = TLR3 IRF3 reporter activation blockers – cell-based, poly I:C stimulus, luciferase, 10K MLSCN set, primary screen (AID 602277); conditions: HEK293-TLR3 RL24 IRF3 luciferase reporter, at 10 µM, stronger effect = higher value

Chain of Alpha-2C adrenergic receptor (Homo sapiens) (P18825 whole entry, looked up): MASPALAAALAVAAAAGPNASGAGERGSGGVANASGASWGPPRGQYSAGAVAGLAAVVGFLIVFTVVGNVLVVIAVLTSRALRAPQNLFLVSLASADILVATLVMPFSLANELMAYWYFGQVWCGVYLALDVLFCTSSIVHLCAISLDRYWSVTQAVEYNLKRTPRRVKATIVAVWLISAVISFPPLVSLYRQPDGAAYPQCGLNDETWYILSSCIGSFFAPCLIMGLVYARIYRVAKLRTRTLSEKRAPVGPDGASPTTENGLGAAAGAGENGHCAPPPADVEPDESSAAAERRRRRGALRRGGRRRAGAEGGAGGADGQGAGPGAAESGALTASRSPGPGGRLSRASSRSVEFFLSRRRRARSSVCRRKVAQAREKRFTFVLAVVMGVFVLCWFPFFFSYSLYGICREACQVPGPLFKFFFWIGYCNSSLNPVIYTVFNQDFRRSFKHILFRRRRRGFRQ
Chain of Voltage-gated potassium channel subunit beta-2 (Rattus norvegicus) (P62483 whole entry, looked up): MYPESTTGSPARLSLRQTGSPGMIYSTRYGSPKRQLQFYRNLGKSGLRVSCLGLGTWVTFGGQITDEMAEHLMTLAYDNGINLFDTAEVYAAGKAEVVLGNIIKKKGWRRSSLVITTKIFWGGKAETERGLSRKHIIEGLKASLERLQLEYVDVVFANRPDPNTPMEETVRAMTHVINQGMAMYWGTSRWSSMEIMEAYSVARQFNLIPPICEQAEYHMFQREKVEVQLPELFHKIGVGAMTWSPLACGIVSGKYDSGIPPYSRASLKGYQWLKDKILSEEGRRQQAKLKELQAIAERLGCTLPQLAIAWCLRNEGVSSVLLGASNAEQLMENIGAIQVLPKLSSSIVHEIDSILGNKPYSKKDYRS

Structure (SMILES): Cc1ccccc1-n1c(O)c(C=NCCN2CCOCC2)c(=O)[nH]c1=O
- cell count [1]: 335
- inhibition [1]: -9.5% (inactive)
- inhibition of aggregation [2]: -8.6% (inactive)
- nuclei count [2]: 138%
- inhibition [3]: -110% (inactive)
- nuclei count [3]: 135%
- fluorescence slope [4]: -0.432 (inactive)
- NADPH fluorescence slope [5]: -2.7e-05 (inactive)
- slope [6]: 0.00516 (inactive)
- inhibition [7]: 1.33% (inactive)
- inhibition [8]: -0.798% (inactive)

Structure (SMILES): Cc1cccc(N2CCc3c2nc2ccccc2c3N)c1
- cell count [1]: 731
- inhibition [1]: -6.5% (inactive)
- inhibition of aggregation [2]: -7.8% (inactive)
- nuclei count [2]: 98%
- inhibition [3]: -54.5% (inactive)
- nuclei count [3]: 112%
- fluorescence slope [4]: -0.113 (active)
- NADPH fluorescence slope [5]: -9.7e-06 (inactive)
- slope [6]: 0.00452 (inactive)
- inhibition [7]: 15.5% (inactive)
- inhibition [8]: 31.6% (inactive)

Structure (SMILES): COc1ccc(CN2CCN(C(=O)Cc3ccccc3)CC2)c(OC)c1
- cell count [1]: 402
- inhibition [1]: 2.1% (inactive)
- inhibition of aggregation [2]: 8% (inactive)
- nuclei count [2]: 94%
- inhibition [3]: -13.2% (inactive)
- nuclei count [3]: 114%
- fluorescence slope [4]: -0.6 (inactive)
- NADPH fluorescence slope [5]: 1.9e-05 (inactive)
- slope [6]: 0.00526 (inactive)
- inhibition [7]: 15.3% (inactive)
- inhibition [8]: 25.6% (inactive)

Structure (SMILES): O=C(c1ccncc1)C12CN3CN(CN(C3)C1)C2
- cell count [1]: 459
- inhibition [1]: 4.5% (inactive)
- inhibition of aggregation [2]: 15.7% (inactive)
- nuclei count [2]: 104%
- inhibition [3]: -155% (inactive)
- nuclei count [3]: 98.1%
- fluorescence slope [4]: -0.409 (inactive)
- NADPH fluorescence slope [5]: -3.9e-05 (inactive)
- slope [6]: 0.00372 (inactive)
- inhibition [7]: 10% (inactive)
- inhibition [8]: 30.7% (inactive)

Structure (SMILES): CC(=NCCCN1CCOCC1)c1c(O)n(-c2ccccc2C)c(=O)[nH]c1=O
- cell count [1]: 377
- inhibition [1]: 3.3% (inactive)
- inhibition of aggregation [2]: -27.1% (inactive)
- nuclei count [2]: 107%
- inhibition [3]: -21.8% (inactive)
- nuclei count [3]: 112%
- fluorescence slope [4]: -0.506 (inactive)
- NADPH fluorescence slope [5]: -3.5e-05 (inactive)
- slope [6]: 0.00474 (inactive)
- inhibition [7]: 7.9% (inactive)
- inhibition [8]: 15% (inactive)

Structure (SMILES): COc1ccc(OC)c(N2C(=O)NC(=O)C(CCc3ccncc3)(CCc3ccncc3)C2=O)c1
- cell count [1]: 397
- inhibition [1]: 1% (inactive)
- inhibition of aggregation [2]: -24.7% (inactive)
- nuclei count [2]: 107%
- inhibition [3]: -73% (inactive)
- nuclei count [3]: 115%
- fluorescence slope [4]: -0.329 (inactive)
- NADPH fluorescence slope [5]: -2.9e-06 (inactive)
- slope [6]: 0.00479 (inactive)
- inhibition [7]: 10.1% (inactive)
- inhibition [8]: 12% (inactive)

Structure (SMILES): CC1(C)C(c2ccccc2)=NC(c2cccnc2)N1O (stereo not drawn)
- cell count [1]: 309
- inhibition [1]: 8.2% (inactive)
- inhibition of aggregation [2]: -17.9% (inactive)
- nuclei count [2]: 108%
- inhibition [3]: 17.6% (inactive)
- nuclei count [3]: 99.6%
- fluorescence slope [4]: -0.495 (inactive)
- NADPH fluorescence slope [5]: -6.7e-05 (inactive)
- slope [6]: 0.00634 (inactive)
- inhibition [7]: 14.6% (inactive)
- inhibition [8]: 25.5% (inactive)

Structure (SMILES): O=c1[nH]c(=O)n(CCc2ccc(F)cc2)c(O)c1C=NCCCn1ccnc1
- cell count [1]: 544
- inhibition [1]: 2.2% (inactive)
- inhibition of aggregation [2]: -7.2% (inactive)
- nuclei count [2]: 110%
- inhibition [3]: 2.2% (inactive)
- nuclei count [3]: 102%
- fluorescence slope [4]: -0.589 (inactive)
- NADPH fluorescence slope [5]: -3.2e-05 (inactive)
- slope [6]: 0.00323 (inactive)
- inhibition [7]: 13.3% (inactive)
- inhibition [8]: 24% (inactive)

Structure (SMILES): Cc1nn(Cc2ccccc2Cl)c(Cl)c1C(=O)OCC(=O)NCc1ccco1
- cell count [1]: 459
- inhibition [1]: -14% (inactive)
- inhibition of aggregation [2]: 3.2% (inactive)
- nuclei count [2]: 105%
- inhibition [3]: -20.7% (inactive)
- nuclei count [3]: 112%
- fluorescence slope [4]: -0.605 (inactive)
- NADPH fluorescence slope [5]: -1.7e-05 (inactive)
- slope [6]: 0.00264 (inactive)
- inhibition [7]: 5.25% (inactive)
- inhibition [8]: -0.539% (inactive)

Structure (SMILES): CCC(=NCCCN1CCOCC1)c1c(O)n(Cc2ccccc2)c(=O)[nH]c1=O
- cell count [1]: 481
- inhibition [1]: 0.8% (inactive)
- inhibition of aggregation [2]: 8.2% (inactive)
- nuclei count [2]: 101%
- inhibition [3]: -36.6% (inactive)
- nuclei count [3]: 167%
- fluorescence slope [4]: -0.629 (inactive)
- NADPH fluorescence slope [5]: -2.2e-05 (inactive)
- slope [6]: 0.00745 (inactive)
- inhibition [7]: -4.98% (inactive)
- inhibition [8]: 1.2% (inactive)

Structure (SMILES): Cc1cnn(C2CCN(C)CC2)c1N
- cell count [1]: 791
- inhibition [1]: -7.4% (inactive)
- inhibition of aggregation [2]: -22.3% (inactive)
- nuclei count [2]: 75.4%
- inhibition [3]: 0.5% (inactive)
- nuclei count [3]: 110%
- fluorescence slope [4]: -0.495 (inactive)
- NADPH fluorescence slope [5]: 1.3e-05 (inactive)
- slope [6]: 0.00651 (inactive)
- inhibition [7]: -8.1% (inactive)
- inhibition [8]: 14.8% (inactive)

Structure (SMILES): Nc1ccnn1C1CCNCC1
- cell count [1]: 285
- inhibition [1]: 2.4% (inactive)
- inhibition of aggregation [2]: 6.2% (inactive)
- nuclei count [2]: 99.6%
- inhibition [3]: -43.8% (inactive)
- nuclei count [3]: 127%
- fluorescence slope [4]: -0.541 (inactive)
- NADPH fluorescence slope [5]: 2.9e-05 (inactive)
- slope [6]: 0.00512 (inactive)
- inhibition [7]: 5.24% (inactive)
- inhibition [8]: 17.3% (inactive)

Structure (SMILES): COc1ccc(CC[n+]2cc(/N=C(\C)[O-])on2)cc1OC
- cell count [1]: 648
- inhibition [1]: -23.5% (inactive)
- inhibition of aggregation [2]: -6% (inactive)
- nuclei count [2]: 130%
- inhibition [3]: 48.2% (inactive)
- nuclei count [3]: 95.3%
- fluorescence slope [4]: -0.574 (inactive)
- NADPH fluorescence slope [5]: 6e-06 (inactive)
- slope [6]: 0.00583 (inactive)
- inhibition [7]: 7.77% (inactive)
- inhibition [8]: 25.3% (inactive)
